The nature of assay [1]: APR_HepG2_CellCycleArrest_24hr: Apredica 24-hour HepG2 Assay for Cell Cycle Arrest (AID 2282905).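 Note: cell cycle arrest scored as ratio of 2N to 4N nuclear DNA content.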 The conditions noted are these: imaging, actives raise or lower the signal. In a few lines: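 Step one: dose HepG2 with test compounds, 0.39–200 uM, 0.5% DMSO, 24 hr. Step two: fix, permeabilize, stain nuclei with Hoechst 33342. Step three: image six fields per well at 20x, quantify DNA content, fit bidirectionally relative to DMSO.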

A short description of assay [2]: APR_HepG2_StressKinase_1hr: Apredica 1-hour HepG2 Assay for Stress Kinase (AID 2282906). The conditions noted are these: HepG2 stress kinase (phospho-c-Jun) imaging, actives raise or lower the signal. Put shortly: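 High-content imaging of phospho-c-Jun immunostaining (with Hoechst nuclear identification) after a 1 h exposure of HepG2 cells to 10 concentrations from 0.39 to 200 uM, final DMSO 0.5%. Fitted bidirectionally against DMSO.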

The nature of assay [3]: APR_HepG2_NuclearSize_24hr: Apredica 24-hour HepG2 Assay for Nuclear Size (AID 2282907). The conditions noted are these: high-content imaging, actives raise or lower the signal. In a few lines: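 After fixation and permeabilization, 24-hr-treated HepG2 cells were stained with Hoechst 33342 and imaged on an ArrayScan (20x). Doses spanned 0.39–200 uM in duplicate. Nuclear diameter changes in either direction were fitted relative to 0.5% DMSO controls.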

Assay [4] can be described thus: APR_HepG2_CellLoss_24hr: Apredica 24-hour HepG2 Assay for Cell Loss (AID 2282908).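 For AC50: fit in both directions so a hit may be cell loss or gain.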 The conditions noted are these: high-content imaging. Put shortly:
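Duplicate wells received compound at ten concentrations (0.39–200 uM; final DMSO 0.5% v/v). After fixation with formaldehyde, nuclei stained with Hoechst 33342 were imaged at 20x. Loss or gain of cell count was fitted relative to DMSO controls.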

Assay [5] can be described thus: APR_HepG2_MicrotubuleCSK_24hr: Apredica 24-hour HepG2 Assay for Microtubule CSK Stabilty (AID 2282909). The conditions noted are these: HepG2 microtubule cytoskeleton imaging, actives raise or lower the signal. In a few lines: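 Microtubule stability is scored from tubulin immunofluorescence in fixed HepG2 cells imaged at 20x. Cells receive ten compound concentrations up to 200 uM for 24 h; taxol and DMSO serve as positive and negative controls.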

Assay [6] in a line: APR_HepG2_MitoticArrest_24hr: Apredica 24-hour HepG2 Assay for Mitotic Arrest (AID 2282910). The conditions noted are these: high-content imaging, actives raise or lower the signal. Put shortly:
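Treatment lasted 24 hr in the human HepG2 line at 0.39–200 uM, solvent held at 0.5% DMSO. Fixed cells were stained with Hoechst 33342 and anti-phospho-histone H3, imaged at 20x, and analysed by gain- or loss-of-signal fitting against DMSO.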

A short description of assay [7]: APR_HepG2_MitoMembPot_24hr: Apredica 24-hour HepG2 Assay for Mitochondrial Membrane Potential (AID 2282911). The conditions noted are these: imaging, actives raise or lower the signal. In a few lines:
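Cells are dosed for 24 hr across 0.39 to 200 uM with solvent held at 0.5% DMSO. They are then stained with 250 nM MitoTracker Red CMXRos for 30 min, fixed in 3.7% formaldehyde and imaged.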

A short description of assay [8]: APR_HepG2_MitoMass_24hr: Apredica 24-hour HepG2 Assay for Mitochondrial Mass (AID 2282912). The conditions noted are these: high-content imaging, actives raise or lower the signal. In a few lines:
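Readout: fluorescence of MitoTracker Red CMXRos (250 nM, added 30 min pre-fixation) in fixed HepG2 cells imaged by HCS. Exposure lasted 24 hr at 0.39–200 uM; increases and decreases were both fitted relative to DMSO.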

A short description of assay [9]: APR_HepG2_p53Act_24hr: Apredica 24-hour HepG2 Assay for p53 Activation (AID 2282913).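 Note: p53 protein immunofluorescence averaged per cell in HepG2 with Hoechst nuclei.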 The conditions noted are these: high-content imaging, actives raise or lower the signal. Put shortly: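 Human HepG2 liver cells; 24 hr cpd treatment, 0.39–200 uM, 0.5% DMSO final. Fixed in 3.7% formaldehyde, permeabilized with 0.5% Triton X-100, stained with anti-p53/Cy5 plus Hoechst 33342. Six images per well at 20x; gain or loss vs DMSO.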

The nature of assay [10]: APR_HepG2_CellCycleArrest_72hr: Apredica 72-hour HepG2 Assay for Cell Cycle Arrest (AID 2282914). The conditions noted are these: high-content imaging, actives raise or lower the signal. Put shortly: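 Read-out is Hoechst-stained nuclear DNA content measured by automated fluorescence imaging (20x, six images per well), fitted in both directions relative to DMSO. Human HepG2 liver cells received 0.39–200 uM compound for 72 hr at 0.5% v/v DMSO.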

Activity calls are given as the source filed them. Rule for the calls: active = hit-call score of the fitted dose curve at least 0.9, where 1 is the maximum; inactive = score below 0.9.

For `COP(=S)(OC)Oc1ccc(SC)c(C)c1`, the result in [1], in assay [2], in assay [3], in [4], in [5] and in assay [6] was inactive. For the same molecule, the molecule was called inactive in assay [7], in [8] and in [9]. For the same molecule, in assay [10], the AC50 (commonly the midpoint of the concentration-response curve, whichever way the signal moves) is 54.3 µM (active).

Turning to `CCc1ccc(C(=O)NN(C(=O)c2cc(C)cc(C)c2)C(C)(C)C)cc1`, the result in assay [1], in assay [2], in assay [3], in assay [4], in assay [5] and in assay [6] was inactive. Moreover, the molecule was classed as inactive in [7], in assay [8], in assay [9] and in assay [10].

As to `COC(=O)c1ccccc1S(=O)(=O)NC(=O)Nc1nc(C)nc(OC)n1`, the outcome in assay [1], in assay [2], in assay [3], in [4], in assay [5] and in assay [6] was inactive. For the same molecule, the molecule was classed as inactive in [7], in assay [8], in assay [9] and in assay [10].

For `C#CCN1C(=O)COc2cc(F)c(N3C(=O)C4=C(CCCC4)C3=O)cc21`, the call in assay [1], in assay [2], in assay [3], in [4], in assay [5] and in [6] was inactive. For the same molecule, the outcome in [7], in [8] and in [10] was inactive.

Turning to `CN1CSC(=S)N(C)C1`, the outcome in assay [1], in assay [3], in [5], in [7], in assay [8] and in assay [9] was inactive. In addition, the figures for the AC50 in assay [2], in [4] and in [6] were 40.9 µM (active), 16.8 µM (active) and 27 µM (active), respectively.

In the case of `CC(C)(C)C(O)/C(=C\c1ccc(Cl)cc1Cl)n1cncn1` (stereo not drawn), the molecule was called inactive in assay [1], in [2], in [3], in assay [4], in assay [5] and in assay [6]. The outcome in assay [7], in [8] and in [9] was inactive.

`COc1nn(CSP(=S)(OC)OC)c(=O)s1`: the molecule was classed as inactive in [1], in assay [2], in assay [3], in assay [4], in assay [5] and in assay [6]. Besides, the result in assay [7], in assay [8] and in assay [9] was inactive.

With `CCC(C)(C)C(=O)OC1=C(c2ccc(Cl)cc2Cl)C(=O)OC12CCCCC2`, the AC50 in assay [1] is 60.2 µM (active); in assay [4], 137 µM (active); in assay [5], 100 µM (active). Besides, the outcome in assay [2], in [3], in [6], in [7], in assay [8] and in assay [9] was inactive. Besides, the outcome in [10] was inactive.

`N#Cc1c(Cl)c(Cl)c(Cl)c(C#N)c1Cl`: the call in assay [1], in assay [3], in assay [4], in assay [5], in [6] and in assay [7] was inactive. The call in [8] and in [9] was inactive. Also, in assay [2], the concentration at half-maximal activity (AC50) was 1.94 µM (active).

On to `CCN(CC)C(=O)SCc1ccc(Cl)cc1`, for which the call in assay [1], in assay [2], in assay [3], in [4], in assay [5] and in assay [6] was inactive. Moreover, the molecule was classed as inactive in assay [8], in [9] and in assay [10]. Besides, the AC50 in assay [7] is 22.8 µM (active).

Regarding `Clc1ccccc1-c1nnc(-c2ccccc2Cl)nn1`, the AC50 is 67.6 µM (active) in [1] and 59.5 µM (active) in assay [7]. In addition, the call in [2], in assay [3], in [4], in [5], in assay [6] and in assay [8] was inactive. In addition, the molecule was classed as inactive in assay [10].

Take `OCCOc1ccccc1`: the molecule was called inactive in [1], in [2], in assay [3], in [4], in assay [5] and in assay [6]. The result in [7], in assay [8] and in assay [9] was inactive.

With `C[C@H]1[C@H](c2ccc(Cl)cc2)SC(=O)N1C(=O)NC1CCCCC1`, the molecule was classed as inactive in assay [1], in [2], in assay [3], in assay [4], in assay [5] and in [6]. Moreover, the result in assay [7], in assay [8], in assay [9] and in assay [10] was inactive.

The record behind these values is PubChem BioAssay (EPA / NIEHS).
